A selection: hits, their analogues and other compounds. The true share with any hit is near 7.8%.
NOMO-1 viab – STK33 inhibitor candidate reducing NOMO-1 cell viability; inhibition, % (no concentration beside the values); actives 7.5% (n = 37,000); AID 2330; NOMO-1 AML viability, CellTiter-Glo luminescence, 72 h; in the data active = inhibition above about 80%; inconclusive = no clear call, values can overlap the other calls
MITF inhib – inhibitors of MITF; TRPM1 promoter luciferase, luminescence, 24 h; inhibition, % (test concentration not listed); actives 0.28% (n = 37,000); in the data active = inhibition above about 85%; inconclusive = no clear call, values can overlap the other calls; inactive = below about 68%;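 note: human melanocyte line stably carrying TRPM1 promoter luciferase reporter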
Hedgehog inh – blocks Sonic Hedgehog signaling | actives 2.1% (n = 22,000) | inhibition, % (concentration not given with the values) | Shh-LIGHT2 Gli-luciferase reporter, 30 h;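 active = mean inhibition across valid replicates above about 65%, limit read from the data; inconclusive = mean under the limit, yet half or more replicates past it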;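 note: pathway switched on by Shh-conditioned medium diluted 1 in 25 in low serum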
Active calls of the source: *; ? = inconclusive; / = not tested or not shown.

SMILES | NOMO-1 viab | MITF inhib | Hedgehog inh
CC1CCN(S(=O)(=O)c2ccc(NC(=O)c3ccc(C(C)(C)C)cc3)cc2)CC1 | 114* | 40 | -61
C[C@@H]1CN([C@H](C)CO)C(=O)c2cc(NS(=O)(=O)c3ccc(F)cc3)ccc2O[C@@H]1CN(C)Cc1ccc(Oc2ccccc2)cc1 | 86* | 4 | /
C[C@H](CO)N1C[C@H](C)[C@@H](CN(C)Cc2ccc(Oc3ccccc3)cc2)Oc2c(NC(=O)Nc3ccc4c(c3)OCO4)cccc2C1=O | 60 | -1 | 39
C[C@H](CO)N1C[C@H](C)[C@H](CN(C)CC2CC2)Oc2c(NC(=O)CCCCCC(=O)Nc3ccccc3N)cccc2C1=O | 22 | 0 | /
CC(C)NC(=O)N(C)C[C@@H]1Oc2c(NS(=O)(=O)c3cccs3)cccc2C(=O)N([C@H](C)CO)C[C@H]1C | 15 | 2 | -4
COC(=O)c1cccc(NC(=O)CN(c2ccc(F)cc2)S(C)(=O)=O)c1C | 109* | 6 | /
O=C(NCc1ccco1)c1cc2cc(Br)ccc2oc1=O | -9 | -8 | /
C[C@H](CO)N1C[C@H](C)[C@@H](CN(C)Cc2ccc(-c3ccccc3)cc2)Oc2c(NC(=O)c3ccncc3)cccc2C1=O | 83* | 34 | 64
O=C(O)CCS(=O)(=O)c1nc(-c2ccccc2)cc(C(F)(F)F)n1 | 23 | -24 | /
Cc1ccc(S(=O)(=O)N(C)C[C@H]2Oc3c(NS(=O)(=O)c4c(C)noc4C)cccc3C(=O)N([C@@H](C)CO)C[C@H]2C)cc1 | 68 | 8 | -7
C[C@@H]1CN([C@H](C)CO)C(=O)c2cc(NC(=O)Nc3ccccc3)ccc2O[C@@H]1CN(C)Cc1ccc(C(=O)Nc2ccccc2N)cc1 | 109* | 11 | /
C[C@H]1CN([C@@H](C)CO)C(=O)c2cc(NC(=O)Cc3cn(C)c4ccccc34)ccc2O[C@H]1CN(C)Cc1ccc(Oc2ccccc2)cc1 | 31 | 21 | /
CNC1CCc2cc(OC)c(OC)c(OC)c2-c2ccc(OC)c(=O)cc21 (configuration not stated) | 97* | 32 | 92*
C[C@H]1CN([C@@H](C)CO)C(=O)Cc2cc(NC(=O)Nc3ccc(C(F)(F)F)cc3)ccc2O[C@@H]1CN(C)Cc1ccc(C(F)(F)F)cc1 | 126* | 0 | -2
COC(=O)c1c(C)oc2ccc(N(C(=O)c3ccncc3)S(=O)(=O)c3ccc(OC)cc3)cc12 | 111* | 56 | /
C[C@@H]1CN([C@@H](C)CO)C(=O)c2cccc(NC(=O)CCCCCC(=O)Nc3ccccc3N)c2O[C@@H]1CN(C)C(=O)Nc1ccc(C(F)(F)F)cc1 | 118* | 0 | /
Cc1cc(N(CC(=O)Nc2ccc(Cl)cc2C)S(C)(=O)=O)ccc1Br | 87* | -3 | /
C[C@@H]1CN([C@H](C)CO)C(=O)c2cccc(NC(=O)Nc3ccc(C(F)(F)F)cc3)c2O[C@@H]1CN(C)CC1CC1 | 20 | 3 | 11
CSc1cccc(NC(=O)CSc2nnc(N)s2)c1 | 24 | -15 | /
CC(C)(O)/C=C/C(=O)[C@](C)(O)[C@H]1[C@H](O)C[C@@]2(C)[C@@H]3CC=C4[C@@H](C=C(O[C@@H]5O[C@H](CO)[C@@H](O)[C@H](O)[C@H]5O)C(=O)C4(C)C)[C@]3(C)C(=O)C[C@]12C | 16 | -9 | -9
C[C@H](CO)N1C[C@H](C)[C@@H](CN(C)Cc2ccc(C(=O)Nc3ccccc3N)cc2)Oc2ccc(NC(=O)Nc3ccc(F)cc3)cc2C1=O | 31 | 0 | /
C[C@@H]1CN([C@H](C)CO)C(=O)c2cccc(NC(=O)Nc3ccc4c(c3)OCO4)c2O[C@H]1CN(C)S(=O)(=O)c1cn(C)cn1 | 29 | 3 | -50
CC(=O)N1c2ccccc2C(C)(c2ccccc2)CC1(C)C (configuration not stated) | ? | 3 | -3
CN(C)CCCn1cc(C2=C(c3c[nH]c4ccccc34)C(=O)NC2=O)c2ccccc21 | ? | -13 | 32
COc1ccc(CN(C)C[C@@H]2Oc3c(NC(=O)c4ccc(-c5nccs5)cc4)cccc3C(=O)N([C@@H](C)CO)C[C@H]2C)cc1 | 72 | 42 | 37
SMILES | NOMO-1 viab | MITF inhib | Hedgehog inh
Cc1nn2c(-c3cccc(NC(=O)CN4CCCCC4)c3)nnc2c2ccccc12 | 56 | -38 | /
C[C@H](CO)N1C[C@H](C)[C@H](CN(C)C(=O)Nc2cccc3ccccc23)Oc2c(NC(=O)Nc3ccccc3)cccc2C1=O | 14 | 31 | -32
CC(C)(C)C(=O)CSc1ncnc2sc3c(c12)CCCC3 | 20 | -53 | /
C[C@@H]1CN([C@@H](C)CO)C(=O)c2cccc(NC(=O)Nc3ccc(C(F)(F)F)cc3)c2O[C@H]1CN(C)C(=O)Nc1ccc(C(F)(F)F)cc1 | 105* | 60 | -7
CC(C)NC(=O)Nc1ccc2c(c1)C(=O)N([C@H](C)CO)C[C@@H](C)[C@@H](CN(C)C(=O)Nc1ccccc1)O2 | 16 | 1 | -31
COc1ccccc1NC(=O)Cn1nnc(-c2cc(OC)c(OC)c(OC)c2)n1 | 33 | 20 | /
